Source: PubChem (several laboratories)
Ec RNAP inh = blocks E. coli RNA polymerase transcription; 62,000 tested, 0.2% active; inhibition, %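 (tested at 10 µM)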; P0A8V2; AID 559; fluorescence transcription assay; in the data active = inhibition above about 20%
Target sequence (P0A8V2 whole entry, looked up): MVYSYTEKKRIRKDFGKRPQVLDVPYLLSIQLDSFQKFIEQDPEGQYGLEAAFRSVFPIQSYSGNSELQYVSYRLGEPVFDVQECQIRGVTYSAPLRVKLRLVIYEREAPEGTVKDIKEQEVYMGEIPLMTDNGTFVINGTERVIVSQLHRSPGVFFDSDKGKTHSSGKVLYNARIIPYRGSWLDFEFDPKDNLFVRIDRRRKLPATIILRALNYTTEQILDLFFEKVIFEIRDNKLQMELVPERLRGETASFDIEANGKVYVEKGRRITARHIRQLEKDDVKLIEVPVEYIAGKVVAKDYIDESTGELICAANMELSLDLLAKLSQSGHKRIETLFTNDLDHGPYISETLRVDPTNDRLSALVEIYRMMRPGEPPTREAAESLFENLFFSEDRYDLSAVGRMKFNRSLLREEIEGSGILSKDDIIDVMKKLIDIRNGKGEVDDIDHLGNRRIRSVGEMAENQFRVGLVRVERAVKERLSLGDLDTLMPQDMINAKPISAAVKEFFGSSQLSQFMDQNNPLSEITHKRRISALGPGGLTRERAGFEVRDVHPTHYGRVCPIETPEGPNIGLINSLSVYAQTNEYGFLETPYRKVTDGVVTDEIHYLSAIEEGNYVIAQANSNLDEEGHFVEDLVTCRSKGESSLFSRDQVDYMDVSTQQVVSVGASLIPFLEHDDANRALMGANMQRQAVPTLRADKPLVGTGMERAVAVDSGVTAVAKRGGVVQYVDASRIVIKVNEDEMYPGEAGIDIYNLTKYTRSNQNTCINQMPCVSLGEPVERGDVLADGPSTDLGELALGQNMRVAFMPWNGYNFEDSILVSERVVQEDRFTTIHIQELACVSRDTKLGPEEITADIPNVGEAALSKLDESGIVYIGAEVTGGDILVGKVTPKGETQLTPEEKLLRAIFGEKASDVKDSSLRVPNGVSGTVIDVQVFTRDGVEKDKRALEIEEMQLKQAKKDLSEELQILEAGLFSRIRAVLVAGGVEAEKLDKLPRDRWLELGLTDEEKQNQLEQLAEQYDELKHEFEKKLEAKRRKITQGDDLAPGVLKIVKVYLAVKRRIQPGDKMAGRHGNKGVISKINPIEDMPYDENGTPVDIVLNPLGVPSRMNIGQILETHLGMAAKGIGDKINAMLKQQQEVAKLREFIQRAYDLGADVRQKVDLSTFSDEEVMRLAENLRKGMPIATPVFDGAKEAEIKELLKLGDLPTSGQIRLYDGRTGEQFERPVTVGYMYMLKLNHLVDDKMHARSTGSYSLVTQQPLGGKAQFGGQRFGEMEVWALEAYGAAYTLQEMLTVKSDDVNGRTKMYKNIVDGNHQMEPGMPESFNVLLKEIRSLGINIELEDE
Mac1 fbg enh = CD11b/CD18-fibrinogen binding enhancement. K562 CD11b/CD18 adhesion to fibrinogen, ATPlite luminescence. 93,000 tested, 0.07% active. P05107+P11215. activation, % at 10 µM;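 active = 10 µM primary screen giving 50% or more activity, confirmed by 40% or more on retest at that dose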
Pyk2 oligo antag = blocks oligomerization of human Pyk2 in cells; z-score (the deposit names both 25 µM and 10 µM); Q293 cells, Pyk2 FERM NanoBiT luminescence; hits give low values; 99,000 tested, 0.83% active;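 active = Z-score of -3 or lower, scaled per plate to the spread of control and sample wells; inactive = z-score above -3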;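 also: negative z-score means lost luminescence so less FERM oligomerization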
CD11b adhes inh = CD11b/CD18-fibrinogen binding inhibition; K562 CD11b/CD18 adhesion to fibrinogen, ATPlite luminescence; Mn2+ added to activate the integrin; AID 1497; P05107+P11215; 93,000 tested, 0.54% active; inhibition, % at 10 µM;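 active = primary inhibition of 50% or more at 10 µM, then 40% or more on retest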
Cav3 T inh = human Cav3.2 channel inhibition, primary screen; O95180; 100,000 tested, 4% active; B-score at 10 µM; Cav3.2-expressing cells, Fluo-4 calcium fluorescence FDSS; hits give low values;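 active = single-dose well whose peak fluorescence ratio is a statistical outlier from its plate by either plate-standardised score or position-corrected B-score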
Of the large screens only hits and unclear results are named; the others gave an inactive call. The list is not random: actives were taken first. Their share in the collection is about 4.2%.

COCCNc1nc2sc3c(c2c(=O)n1Cc1ccco1)CCCCC3	none (no result: Ec RNAP inh, Pyk2 oligo antag, Cav3 T inh)
CCc1ccc2[nH]c(=O)c(C(c3nnnn3CCOC)N3CCN(c4ccc(F)cc4)CC3)cc2c1 (configuration not stated)	Cav3 T inh -5.65
COc1ccc(OC)c(NC(=O)CN(c2ccc(C(C)C)cc2)S(=O)(=O)c2c(C)noc2C)c1	Cav3 T inh -4.5 (no result: Pyk2 oligo antag)
O=C(CN(c1ccc(Cl)cc1)S(=O)(=O)c1ccccc1)N1CCN(c2ccccc2)CC1	Cav3 T inh -8.1 (no result: Ec RNAP inh)
Cc1ccc2nc(Cl)c(/C=N/Nc3nc(C)cc(C)n3)c(=O)n2c1	none (no result: Ec RNAP inh, Mac1 fbg enh, CD11b adhes inh, Cav3 T inh)
N#C/C(=N\Nc1cccc(Cl)c1)C(=O)c1ccccc1	CD11b adhes inh 98, Cav3 T inh -9.2 (no result: Ec RNAP inh)
C=C(C)c1cccc(C(C)(C)NC(=O)N2CCN(CC)CC2)c1	none (no result: Mac1 fbg enh, CD11b adhes inh)
COc1ccc(NC(=O)NC23CC4(C)CC(C)(CC(C)(C4)C2)C3)cc1OC	none (no result: Ec RNAP inh, Pyk2 oligo antag, Cav3 T inh)
O=C(Nc1cccc(F)c1)c1ccc(S(=O)(=O)NCC2CCCO2)cc1 (configuration not stated)	Cav3 T inh -5.3
COCCCNc1c2c3c(cccc3[nH]c1=O)C(=O)c1ccccc1-2	Cav3 T inh -11.6 (no result: Pyk2 oligo antag)
CC1Cc2ccccc2N1C(=O)CN1CCC(n2nnc3cc(C(F)(F)F)ccc32)CC1 (configuration not stated)	Cav3 T inh -9.5 (no result: Ec RNAP inh)
COc1ccc(CN(C(=O)c2ccc3c(c2)OCCO3)C(C(=O)NC2CCCCC2)c2ccc3ncccc3c2)cc1 (configuration not stated)	none (no result: Ec RNAP inh, Mac1 fbg enh, CD11b adhes inh)
Cc1ccc(C(c2nnnn2CCc2ccccc2)N2CCC(C)CC2)cc1 (configuration not stated)	Cav3 T inh -7.41 (no result: Ec RNAP inh, Mac1 fbg enh, CD11b adhes inh)
Cc1cc(C(=O)COC(=O)c2ccc(O)cc2)c(C)n1Cc1ccco1	none (no result: Ec RNAP inh, Mac1 fbg enh, CD11b adhes inh, Cav3 T inh)
COc1ccc(C(=O)OCC(=O)Nc2cc(C)on2)cc1S(=O)(=O)N1CCOCC1	none (no result: Ec RNAP inh)
COc1ccc2nc(NC(=O)CCN3C(=S)NC(C)(C)CC3C)sc2c1 (configuration not stated)	none (no result: Ec RNAP inh, Pyk2 oligo antag, Cav3 T inh)
CCn1nccc1C(=O)Nc1ccc(Cl)cn1	none (no result: Ec RNAP inh)
CC(C)c1ccc(CN(C(=O)C2COc3ccccc3O2)C2CCS(=O)(=O)C2)cc1 (configuration not stated)	Cav3 T inh -4.41 (no result: Ec RNAP inh)
S=C(Nc1ccc(Cl)cc1Cl)Nc1ccccc1Oc1ccccc1	none (no result: Ec RNAP inh, Mac1 fbg enh, CD11b adhes inh)
COc1ccc(CCNc2nc(N3CCOCC3)nc(N3CCOCC3)n2)cc1OC	none
c1ccc(Cn2nnnc2C(c2cccs2)N2CCc3ccccc3C2)cc1 (configuration not stated)	Cav3 T inh -3.84
CCOC(=O)C1=C(N)Oc2cc(C)oc(=O)c2C1c1cccnc1 (configuration not stated)	none
O=C(CSc1nnc(CNc2ccc(F)cc2)o1)N1c2ccccc2Sc2ccccc21	Cav3 T inh -5.5 (no result: Ec RNAP inh, Mac1 fbg enh, CD11b adhes inh)
COCCn1nnnc1C(c1ccc(OC)cc1)N1CCC(C)CC1 (configuration not stated)	none
C=CCOC(=O)C1=C(C)NC(C)=C(C(=O)OCC=C)C1c1ccc(O)cc1	Pyk2 oligo antag -3.5
CCN1C(=O)N(C)C2(c3ccccc3)N(C)C(=O)N(C)C12c1ccccc1 (configuration not stated)	none
CCN(CC)S(=O)(=O)N1CCC(C(=O)NCC2COc3ccccc3O2)CC1 (configuration not stated)	none (no result: Mac1 fbg enh, CD11b adhes inh)
Cc1ccc(C2CN(C)C3(C(=O)Nc4ccccc43)C23COc2ccccc2C3=O)cc1 (configuration not stated)	Pyk2 oligo antag -3.57 (no result: Ec RNAP inh, Mac1 fbg enh, CD11b adhes inh, Cav3 T inh)
O=C(CSc1nnc(CNc2ccc(F)cc2)o1)N1CCN(C(=O)c2ccco2)CC1	none
C[C@@H](O)C1NC(=O)[C@H](CCCCN)NC(=O)c2cc([N+](=O)[O-])cc(I)c2NCCC[C@@H](C(N)=O)NC1=O (some centres not stated)	none (no result: Ec RNAP inh, Mac1 fbg enh, Pyk2 oligo antag, CD11b adhes inh)
C/C=C/C=C\C(=O)Nc1cccc(C2=NOC3(C2)C[C@@H](C(N)=O)N(C(=O)c2cc([N+](=O)[O-])cc([N+](=O)[O-])c2)C3)c1 (some centres not stated)	none (no result: Ec RNAP inh, Mac1 fbg enh, Pyk2 oligo antag, CD11b adhes inh)
COc1ccc(N(CC(=O)N2CCc3ccccc3C2)S(C)(=O)=O)cc1OC	none (no result: Ec RNAP inh)
CCN(C(=O)CSc1nc2cc(C(=O)OC)ccc2c(=O)n1Cc1ccco1)c1cccc(C)c1	Cav3 T inh -4.29
COc1ccc2nc(N/C(N)=N/C(=S)Nc3cccc(C)c3)nc(C)c2c1	none (no result: Ec RNAP inh, Mac1 fbg enh, CD11b adhes inh)
Cc1ccc(NC(=O)c2ccc(NCc3ccco3)c([N+](=O)[O-])c2)cc1Cl	none (no result: Ec RNAP inh, Pyk2 oligo antag, Cav3 T inh)
CCn1c(C(=O)NC(C)c2ccc3c(c2)OCCO3)cc2sccc21 (configuration not stated)	Cav3 T inh -5.12 (no result: Pyk2 oligo antag)
CC(=O)Nc1ccc(S(=O)(=O)Nc2cccc(-c3nc4ccccc4o3)c2)cc1	none (no result: Ec RNAP inh)
CC(C)(C)n1nnnc1C(c1cccs1)N1CCCC2(CCCCC2)C1 (configuration not stated)	none (no result: Mac1 fbg enh, CD11b adhes inh)
COc1cc(NC(=O)C2COc3ccccc3O2)c(OC)cc1Cl (configuration not stated)	Cav3 T inh -4.46
CCn1c(CNc2cccc(Cl)c2)nnc1SCC(=O)OC1CCCCC1	none (no result: Cav3 T inh)
O=C(Nc1ccc(OCC(=O)N2CCC(Cc3ccccc3)CC2)cc1)c1ccco1	Cav3 T inh -7.2 (no result: Ec RNAP inh)
Cc1ccc(-c2nc(SCC(=O)NCC3CCCO3)c(-c3ccccc3)[nH]2)cc1 (configuration not stated)	none (no result: Ec RNAP inh, Mac1 fbg enh, Pyk2 oligo antag, CD11b adhes inh)
NC(=O)NC(CCC(=O)O)C(=O)O (configuration not stated)	none (no result: Ec RNAP inh, Mac1 fbg enh, Pyk2 oligo antag, CD11b adhes inh)
C#CC(CO)N(CCN(Cc1ccccc1)C(C#C)CO)Cc1ccccc1 (configuration not stated)	Cav3 T inh -6.7
CCC(=O)NC(c1cccc([N+](=O)[O-])c1)c1c(OC(C)=O)ccc2ccccc12 (configuration not stated)	Pyk2 oligo antag -3.32 (no result: Ec RNAP inh, Mac1 fbg enh, CD11b adhes inh)
CCOC(=O)C1=C(N)Oc2ccc3ccccc3c2C1c1cccnc1 (configuration not stated)	Pyk2 oligo antag -3.15 (no result: Ec RNAP inh, Mac1 fbg enh, CD11b adhes inh)
Cc1onc(-c2ccccc2Cl)c1C(=O)OCC(=O)Nc1ccc2c(c1)OCO2	Cav3 T inh -6.31 (no result: Ec RNAP inh)
COc1ccc(-c2cc(C(=O)Nc3c(C)nn(Cc4ccc(Cl)cc4)c3C)no2)cc1	Cav3 T inh -4.6
O=C(C1=C[C@@H](C2CCCCC2)C[C@@H](OCc2ccc(CO)cc2)O1)N1CCN(Cc2ccccc2)CC1	none (no result: Ec RNAP inh, Mac1 fbg enh, Pyk2 oligo antag, CD11b adhes inh)
COc1ccc(OC)c(NC(=O)CN(c2ccc(C)cc2)S(=O)(=O)c2c(C)noc2C)c1	none
CC(C)N(Cc1nc(-c2ccc(Cl)cc2)no1)C(=O)C(c1ccccc1)c1ccccc1	Cav3 T inh -4.32 (no result: Ec RNAP inh)
CCc1nnc(NC(=O)CSc2ncnc3c2cnn3-c2ccc(OC)cc2)s1	none (no result: Ec RNAP inh)
Cc1nn(-c2ccccc2)c(Cl)c1C(=O)Nc1nnc(C2CCCC2)s1	Cav3 T inh -5.01
O=C(Cn1c(=O)oc2cc(S(=O)(=O)N3CCCC3)ccc21)N1CCc2ccccc2C1	Cav3 T inh -5.7 (no result: Ec RNAP inh, Pyk2 oligo antag)
CC1=C(C(=O)NCc2ccccn2)C2(CCC(C)CC2)OC1=O (configuration not stated)	none (no result: Pyk2 oligo antag, Cav3 T inh)
Cc1ccc2cc(COC(=O)C3CCCO3)c(=O)[nH]c2c1 (configuration not stated)	none (no result: Ec RNAP inh)
c1ccc2nc3ccccc3nc2c1	Cav3 T inh -4.45 (no result: Ec RNAP inh, Mac1 fbg enh, Pyk2 oligo antag, CD11b adhes inh)
